A3A deaminase = inhibitors of human APOBEC3A DNA deaminase; actives 0.41% (n = 330,000); inhibition, % at 20 µM; recombinant A3A, FAM/TAMRA ssDNA deamination fluorescence;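 active means at least 40% inhibition at 20 µM here, with at most 30% in a related deaminase screen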;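 further: plate controls were A3A with DMSO for no effect and wells lacking A3A enzyme for full effect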
A3G deaminase = blocks human APOBEC3G single-stranded DNA deamination; Q9HC16; recombinant A3G, ssDNA deamination FAM/TAMRA fluorescence; inhibition, % at 20 µM; actives 0.28% (n = 330,000);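 active means inhibition of at least 40% at 20 µM, with no more than 30% in the related APOBEC3A deaminase screen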;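 further: plate controls were DMSO wells with A3G for no effect and wells lacking A3G enzyme for full effect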
Target sequence (Q9HC16 whole entry, looked up): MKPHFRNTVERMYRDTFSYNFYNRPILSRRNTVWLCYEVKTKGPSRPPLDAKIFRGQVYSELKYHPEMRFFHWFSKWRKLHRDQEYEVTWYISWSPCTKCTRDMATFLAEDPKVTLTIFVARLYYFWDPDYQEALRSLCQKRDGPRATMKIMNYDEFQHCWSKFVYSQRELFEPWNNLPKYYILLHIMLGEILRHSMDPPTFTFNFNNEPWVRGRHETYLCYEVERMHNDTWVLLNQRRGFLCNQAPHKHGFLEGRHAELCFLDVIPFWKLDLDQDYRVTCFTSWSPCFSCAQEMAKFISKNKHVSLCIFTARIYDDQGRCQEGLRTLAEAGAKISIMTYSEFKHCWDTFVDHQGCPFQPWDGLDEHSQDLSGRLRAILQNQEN
aDG glyco act = increases alpha dystroglycan glycosylation; Pro5-aDG cells, alpha-DG glycosylation AlphaScreen (IIH6); 0% Pro5, 100% B10-LARGE cell signal; activation, % at 10 µM; actives 0.22% (n = 360,000);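 active means activation of at least 8% versus controls, or a plate z-score of at least 8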;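 further: Pro5 are CHO cells carrying HIG-tagged alpha-DG that lacks glycosylation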
rCAG RNA binder = molecules binding r(CAG) RNA repeats | inhibition, % at 3 µM | actives 1.3% (n = 370,000) | AID 651821 | r(CAG) RNA repeat, TO-PRO-1 dye displacement fluorescence;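 active means inhibition above the plate cutoff, the mean of all test compounds on that plate plus 3 SD, cut at about 35% in these data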;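 further: 0% = DMSO alone and 100% = 100 µM mitoxantrone as full dye displacement; higher means more dye released from RNA so lower well fluorescence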
PHOSPHO1 block = blocks human PHOSPHO1 phosphatase activity; recombinant PHOSPHO1, absorbance phosphatase assay; inhibition, % at 13.3 µM; actives 1.1% (n = 290,000); in the data active means inhibition above about 60%
ALR H2O2 inh = inhibitors of human sulfhydryl oxidase ALR. P55789. purified ALR, DTT oxidation, H2O2 HRP-luminol luminescence. inhibition, % (concentration not given with the values). actives 3.8% (n = 290,000). AID 485317;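 active means mean replicate inhibition above about 79%, with every replicate also reaching it, limit read from the data; inconclusive means only one of the two criteria met; inactive means mean below limit and not every replicate reaching it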
Active calls of the source: *; u = inconclusive; x = no result shown. Only some compounds are listed: those with a hit (about 5.4% of all), similar ones and a draw of the others.

SMILES	A3A deaminase	A3G deaminase	aDG glyco act	rCAG RNA binder	PHOSPHO1 block	ALR H2O2 inh
COc1cccc(C2C3=C(N=c4s/c(=C\c5cccc(O)c5)c(=O)n42)c2ccccc2CC3)c1OC (configuration not stated)	-1	-3	1	11	-8	-2
Cc1ccc(C)c(S(=O)(=O)Nc2ccc(O)c(Sc3ncn[nH]3)c2)c1	-1	-5	0	3	22	99*
NS(=O)(=O)c1ccc(NNC(=O)c2ccccc2C(=O)O)cc1	2	6	0	-2	-121	36
Oc1[nH]c2ccccc2c1C=Nc1ccccc1	0	-8	0	-3	-6	x
O=S(=O)(NCc1nc2ccccc2[nH]1)c1ccccc1	-1	-7	0	-4	73*	-1
Cc1ccc(CSc2nc3c(c(=O)[nH]c(=O)n3C)n2CCC(C)C)cc1	-3	-7	0	2	-13	0
COc1ccc(C2NC(=O)C(C#N)=C(S)N2c2ccccc2)cc1OC (configuration not stated)	3	-4	0	1	35	94*
CCCCn1c(NCCO)nc2ccccc21	-2	-7	0	0	21	98*
CC(C)C[C@H]1COc2cc(Br)ccc2S(=O)(=O)N1Cc1cn(Cc2ccc(Cl)cc2)nn1	x	x	x	0	x	x
Cc1csc(=Nc2ccccc2)n1C	0	-10	0	0	23	99*
Nc1ccc2c(c1)-c1ccccc1S(=O)(=O)N2	3	2	0	25	-10	100*
CCSc1ccccc1C(=O)Nc1ccc(S(=O)(=O)NC(C)=O)cc1	-6	-2	0	6	39	96*
COc1ccc(C(=O)COC(=O)CSCc2c(C)noc2C)cc1OC	-5	-9	0	-4	-5	98*
COCc1cn([C@H]2C[C@@H]3O[C@H](CO)CC[C@@H]3O[C@@H]2CCc2ccc(-c3ccc(OC)cc3)cc2)nn1	x	x	x	7	x	x
CCCCC(=O)NC(=S)NNC(=O)CC#N	-5	9	0	-2	95*	17
CCN(CCCNC(=O)CN(C)S(=O)(=O)c1ccc2c(c1)CCC(=O)N2)c1cccc(C)c1	-5	-7	0	-4	-2	96*
O=C(OCCN1CCN(C2CN(Cc3cn(Cc4ccccc4Cl)nn3)S(=O)(=O)C2)CC1)c1cccs1 (configuration not stated)	x	x	x	0	x	x
C=CCn1c(N)c(-c2nc3ccccc3n2C)sc1=S	-2	-3	0	5	1	90*
c1ccc2c(c1)CC(N1CCCCC1)c1ccccc1N2 (configuration not stated)	-4	-1	0	-1	-5	85*
Cc1c(Cc2ccccc2)c(=O)oc2cc(O)ccc12	-3	-6	0	4	12	47
O=C(O)c1cc(NCc2ccc(F)cc2)ccc1N1CCOCC1	-1	-4	0	0	42	97*
COc1ccc(/C=C/S(=O)(=O)NCCc2ccccc2)c(CNC(=O)OC(C)(C)C)c1	x	x	x	2	x	x
COC(=O)Nc1ccc(S(=O)(=O)Nc2ccc(O)cc2)cc1	-4	-2	0	1	-1	89*
O=C(NCCc1ccccc1)c1ccc2c(c1)OCCO2	0	-8	0	1	9	-8
COc1cc(C(=O)Nc2nc(C)c(Cc3ccc4c(c3)OCO4)s2)cc(OC)c1OC	-3	21	0	8	74*	-3
SMILES	A3A deaminase	A3G deaminase	aDG glyco act	rCAG RNA binder	PHOSPHO1 block	ALR H2O2 inh
Cc1cccc(NC(=O)CSc2c3c(nc4ccccc24)CCC3)n1	5	3	1	-4	-5	99*
COc1ccc(N2CSC3=C(C#N)C(c4cc(OC)ccc4OC)CC(=O)N3C2)c(OC)c1 (configuration not stated)	1	32	0	x	94*	2
Cc1ccccc1-n1c(-c2csc3ccccc23)n[nH]c1=S	-6	-10	0	8	-5	x
O=C(O)CSc1ncccn1	1	-1	0	0	8	-5
COc1cccc(N2CCN(c3ccc4nnc(CCC(=O)N5CCC(C)CC5)n4n3)CC2)c1	-3	-6	0	-9	38	99*
CCCCNS(=O)(=O)/C=C/c1ccc(OC)cc1CNC(=O)OC(C)(C)C	x	x	x	0	x	x
COc1ccc(NC(=O)c2cc(C3CCCCN3C(=O)c3cc(C(C)(C)C)nn3C)on2)c(C)c1 (configuration not stated)	x	x	1	-1	x	x
N#CCC[C@H]1CC[C@]2(CCCN(C(=O)C3CCCCC3)C2)O1	x	x	x	1	x	x
CCCNC(=O)CS(=O)Cc1nc(-c2ccc(OC)cc2)oc1C (configuration not stated)	-1	-2	0	7	15	99*

Compound activity (PubChem BioAssay)
